Laboratory results as given in PubChem BioAssay (NCI).
About 83,000 compounds went through this panel and 20% of them were active in at least one assay; those are over-represented in the sample as a whole.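 Activity criterion: percent growth below 10, measured after cells in 96-well plates were exposed to a single compound concentration for 48 hours.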 Values without a mark were called inactive. The source made the active and inactive calls.

Test system: HL-60(TB) leukemia
Test: NCI-60 one-dose screen, 48 h (100 = growth as untreated, 0 = no growth, -100 = all killed)
Conditions: 10 µM unless noted

Row | Compound | growth
1 | CC(C)(C)c1cc(-c2nc3ccc(N4CCN(CCO)CC4)cc3[nH]2)cc(C(C)(C)C)c1O | 63.5%
2 | C=CCn1c(SCC(=O)Nc2ccc(/C(C)=N\O)cc2)nnc1-c1cc(-c2ccc(OC)cc2)nc2ccccc12 | -39.2% (active)
3 | OC(c1cccc(C(F)(F)F)c1)c1cnccc1NC1CCCCCC1 (centres undefined) | -30.7% (active)
4 | O=C(O)c1cc([N+](=O)[O-])ccc1Oc1ccccc1 | 88.6%
5 | CN1C(=O)C(=Cc2cn(Cc3ccccc3)c3ccc(Br)cc23)C(=O)N(C)C1=O | 73.3%
6 | CCOC(=O)c1c2c(n3ccc(NC(=O)CCN4CCCC4)cc13)C(=O)c1ncccc1C2=O | -34.2% (active)
7 | CC1=NN(c2cccc(Cl)c2)C(=O)/C1=C\c1cn(CC(O)CN2CCCCC2)c2ccccc12 (centres undefined) | 25.7%
8 | COc1ccc(C2C3=C(COC3=O)N(CCO)c3cc4c(cc32)CCC4)cc1OC (centres undefined) | 0.0588% (active)
9 | COc1ccc(C(=O)/C=C/c2ccc(Cl)cc2)cc1S(=O)(=O)Nc1c(N)nc(SC)[nH]c1=O | 36.8%
10 | Oc1ccccc1C=NCC1CCC(CN=Cc2ccccc2O)CC1 (centres undefined) | 123%
11 | CCCCC[C@H](O)C/C=C1/C(=O)C=C[C@@H]1C/C=C\CCCC(=O)OC | 25.1%
12 | CCCCCCNc1nc(N2CCOCC2)c2[nH]c(NCCCCCC)nc2n1 | -54.8% (active)
13 | COc1cc2nc(Sc3sc(N)nc3C)n(-c3ccc(Oc4ccccc4)cc3)c(=O)c2cc1OC | 78.9%
14 | COc1ccc(C2Nc3ncnc(N)c3N=C3c4ccccc4C(=O)C32)cc1 (centres undefined) | 58.8%
15 | COc1ccc2c(c1)cn1c3ccc(O)cc3[nH]c(=O)c21 | -21.7% (active)
16 | Cc1cccc(/C=N/n2c(-c3ccc(Cl)cc3)nc3c(Br)cc(Br)cc3c2=O)c1 | 70.8%
17 | CC1=CC(C)(C)NC(=S)N1c1ccc(S(=O)(=O)O)c2cccc(S(=O)(=O)O)c12 | 106%
18 | OC(CCC(O)(c1ccccc1)c1ccccc1)(c1ccccc1)c1ccccc1 | -21.7% (active)
19 | CC(=O)c1ccc(C(C)(C)C)cc1 | 100%
20 | Nc1ccc(S(=O)(=O)Nc2ccsc2-c2nc(-c3ccccc3)no2)cc1 | 35.1%

Row | Compound | growth
21 | COCCNC(=O)Nc1ccc2nc(-c3cccs3)c(-c3cccs3)nc2c1 | 81.5%
22 | COc1ccc(OC)c(CCn2cncc2-c2c[nH]c3ccccc23)c1 | 80.8%
23 | CCCc1cc(=O)n2c(C(=O)Nc3ccc(F)cc3)c(C(=O)Nc3ccc(F)cc3)sc2n1 | 106% [30 µM]
24 | CCCCCCCCCCCCCCC(C(=O)OCC)C(=O)OCC | 104%
25 | CS(=O)(=O)c1ccc(C(=O)N2N=C(c3ccccc3)CC2c2ccc3c(c2)OCO3)cc1 (centres undefined) | 37%
26 | COc1c(O)c(O)cc2c3c(oc12)CC(c1ccc2c(c1)OCO2)CC3=O (centres undefined) | 61.1%
27 | CCCc1cccc(CCC)c1NC(=O)Nc1cc(Cl)cc(Cl)c1 | 101%
28 | Cc1ccc(-c2cc3nc(C(Cl)Cl)nc(-c4ccccc4C)n3n2)cc1 | 78.4%
29 | CC(C)N1C(=O)/C(=c2\sc3n(c2=O)C2C(NN=3)N(C)C(=O)N2C)c2ccccc21 (centres undefined) | 25.8%
30 | CCCCCCN(CCCCCC)CCC(O)c1ccc2ccccc2c1 (centres undefined) | 42.4%
31 | CON1CCC[C@]2(C)[C@H]3CC[C@@H]4[C@H]5[C@@H](O)C(C)(C)CC[C@]5(CO)CC[C@@]4(C)[C@]3(C)CC[C@H]2C1(C)C | 91.5%
32 | O=Cc1ccc(O)c(O)c1 | 88%
33 | Nc1ncc(-c2ccc3ncnc(Nc4cccc(Cl)c4)c3c2)cn1 | 58.1%
34 | N/C(=N\c1nc2ccccc2s1)NC(=O)Nc1cccc(Cl)c1 | 3.43% (active)
35 | CCCCCCCCCCOC(=O)c1nn(C(C)=O)c2cc(C)c(C)cc12 | 101%
36 | CCCCOc1nc2ccc(Cl)cc2cc1/C=C/C(=O)/C=C1/CC(c2cc3cc(Cl)ccc3nc2OCCCC)Nc2ccccc2N1 (centres undefined) | 101%
37 | COc1ccc(NCc2cn(-c3ccc(C(=O)O)cc3)nc2-c2ccc(C(=O)O)cc2)cc1C(F)(F)F | 118%
38 | COc1cc(Oc2cc(-c3cccnc3)ccc2NC(=O)Nc2ccc(F)cc2F)cc(OC)c1OC | 91.3%
39 | CCN1CCN(C(=O)[C@]23CC[C@@H](C)[C@H](C)[C@@H]2C2=CC[C@@H]4[C@@]5(C)C/C(=C/c6cccnc6)C(=O)C(C)(C)[C@@H]5CC[C@@]4(C)[C@]2(C)CC3)CC1 | -38.2% (active)
